The results in this text go back to PubChem BioAssay (NCATS).

Results filed as inconclusive are left out. A number with no mark means an inactive call. Calls of active or inactive are those of the source. Calls come from the whole dose curve; as a rule, active = well fitted cell-killing curve with a large enough effect; inconclusive = small, poorly fitted or top-dose-only effect, or effect the other way; inactive = flat fitted curve, though single readings scatter.
% is set by controls: 0 for no effect and ±100 for the full control effect; potency is the fitted concentration of half-maximal effect.

For the first assay, the system named is SKOV3. Put plainly: Primary qHTS to identify gynecologic anti-cancer compounds using libraries of approved drugs and bioactive compounds (AID 1345084). Note: nearly all actives have a fitted effect of over 55% in size. The settings on record: Gynecologic cancer cell panel viability, ATPlite luminescence, 48 h; series mostly up to 57.5 µM; activity change, negative = cytotoxicity: at the top concentration. An outline of the steps:
(§1)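 In this quantitative HTS, cell killing is estimated from loss of ATP-dependent luciferase light. Cells see five compound concentrations over a 48 h exposure.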
For `CNc1cc(OC)c(C(=O)N[C@@H]2CCN(Cc3ccccc3)[C@@H]2C)cc1Cl`, the “activity change, negative = cytotoxicity” value is 14.5%.
Still for that read-out and setting: the figure for `CCOC(=O)CCC(=O)O[C@H]1[C@H](O[C@@H]2[C@@H](C)[C@H](O[C@H]3C[C@@](C)(OC)[C@@H](O)[C@H](C)O3)[C@@H](C)C(=O)O[C@H](CC)[C@@](C)(O)[C@H](O)[C@@H](C)C(=O)[C@H](C)CC2(C)O)O[C@H](C)C[C@@H]1N(C)C` (some centres undefined) is 18.8%; for `C=C1C(=O)O[C@@H]2C[C@@H](C)[C@]34C[C@]5(C(=O)O[C@H]6CC(C)=C([C@H](C)CCCO)[C@H](OC(=O)C(C)CC)[C@H]65)[C@@H](C(C)=C3C[C@@H]12)[C@H]4OC(C)=O` (some centres undefined) it is -7.2% [at 25.3 µM]; for `CN(C)CC(=O)Nc1ccc2[nH]c(=O)c3ccccc3c2c1` it is -7.23%.
The same measure, in the same setting: the figure for `CC(CCC1(O)OC2CC3C4CC=C5CC(O[C@@H]6O[C@H](CO)[C@@H](O[C@@H]7O[C@H](CO)[C@@H](O)[C@H](O)[C@H]7O)[C@H](O)[C@H]6O[C@@H]6O[C@@H](C)[C@H](O)[C@@H](O)[C@H]6O)CCC5(C)C4CCC3(C)C2C1C)CO[C@@H]1O[C@H](CO)[C@@H](O)[C@H](O)[C@H]1O` (some centres undefined) is -2.2% [at 11.6 µM]; for `C[C@@H](CN1CCC(n2c(=O)[nH]c3cc(Cl)ccc32)CC1)NC(=O)c1ccc2ccccc2c1` it is 3.68%.
For the molecule `CC(C)c1ccc(NC(=O)C(c2ccccc2)N(C)C(=O)Cc2c[nH]c3ccccc23)cc1` (centres undefined), the “activity change, negative = cytotoxicity” value was 0.919%.
On the same count and under the same terms, the figure for `CCCCc1nc(Cl)c(CO)n1Cc1ccc(-c2ccccc2-c2nnn[nH]2)cc1` is 13%; for `CCNC(=O)[C@@H]1CCCN1C(=O)[C@H](CCCN=C(N)N)NC(=O)[C@H](CC(C)C)NC(=O)[C@@H](CC(C)C)NC(=O)[C@H](Cc1ccc(O)cc1)NC(=O)[C@H](CO)NC(=O)[C@H](Cc1c[nH]c2ccccc12)NC(=O)[C@H](Cc1cnc[nH]1)NC(=O)[C@@H]1CCC(=O)N1` it is 5.65% [at 25.3 µM].
In the case of `CCN(CC)Cc1cccc(/C=C/c2nc3ccc(F)cc3c(=O)n2-c2ccccc2Cl)n1`, the Potency is 20 µM (active).
In the case of `C=C(C(=O)O)C1CC2=C(C)C(=O)CC2C(C)CC1O` (centres undefined), the “activity change, negative = cytotoxicity” value is -25.6%.

The next assay has as its system Tov-21-G. Described as above. The settings on record: Gynecologic cancer cell panel viability, ATPlite luminescence, 48 h; series mostly up to 57.5 µM; activity change, negative = cytotoxicity: at the top concentration. An outline of the steps: as §1
In general terms: ATP-based viability assays read luminescence as a measure of living cells.
For `Nc1ccc(N)c([N+](=O)[O-])c1`, the “activity change, negative = cytotoxicity” value is -8.12% [at 116 µM].
On the same count and under the same terms, in the case of `COc1ccc(-c2c(C)c(C(=O)NN3CCCCC3)nn2-c2ccc(Cl)cc2Cl)cc1` it was 11.7%; in that of `O=C(CC1NCCC[C@H]1O)Cn1cnc2cc(Br)c(Cl)cc2c1=O` (some centres undefined), -0.265%.
The same measure, in the same setting: the figure for `Cc1c(C(=O)NCCCO)cnn1-c1nc(-c2cccc(C(F)(F)F)c2)cs1` is 0.411%; for `C[C@@H](O[C@H]1OCCN(Cc2n[nH]nc2CN(C)C)[C@H]1c1ccc(F)cc1)c1cc(C(F)(F)F)cc(C(F)(F)F)c1` it is -1.38%; for `CC[C@H](C)[C@H]1O[C@]2(CC[C@@H]1C)C[C@@H]1C[C@@H](C/C=C(\C)[C@@H](O[C@H]3C[C@H](OC)[C@@H](O[C@H]4C[C@H](OC)[C@@H](O)[C@H](C)O4)[C@H](C)O3)[C@@H](C)/C=C/C=C3\CO[C@@H]4[C@H](O)C(C)=C[C@@H](C(=O)O1)[C@]34O)O2` it is 11.9%.
As for `O=C(Nc1cccc(C(F)(F)F)c1)c1ccccc1NCc1ccncc1`, the “activity change, negative = cytotoxicity” value is 3.64%.
The same measure, in the same setting: in the case of `COc1cc2nc(-c3cc(F)ccc3O)nc(N[C@@H]3CNC[C@H]3C(C)(C)O)c2cc1OC` it was -22.5%.
The same measure, in the same setting: in the case of `Cc1cc(CN)cc(C)c1NC(=O)c1ccc(-c2cc(Cl)ccc2Cl)o1` it was -0.475%; in that of `C=C1C(=O)O[C@@H]2/C=C(/C)CC3C=C(C[C@H](OC(=O)/C(C)=C\C)[C@@H]12)C(=O)O3` (some centres undefined), -23.3% [at 38.5 µM]; in that of `CC1(C)SC2C(NC(=O)[C@H](NC(=O)N3CCNC3=O)c3ccccc3)C(=O)N2C1C(=O)O` (some centres undefined), 1.71%.
In the case of `CC1(C)SC2C(NC(=O)[C@H](C(=O)O)c3ccsc3)C(=O)N2C1C(=O)O` (some centres undefined), the “activity change, negative = cytotoxicity” value is 6.43%.
Still for that read-out and setting: in the case of `COc1ccc(-c2nc(-c3cc(C(F)(F)F)cc(C(F)(F)F)c3)n(Cc3ccc(C(N)=O)cc3)c2-c2ccc(OC)cc2)cc1` it was 19.6%; in that of `Fc1ccccc1CNCc1ccc(-c2ccnc3[nH]ccc23)cc1`, -1.53%.
On the same count and under the same terms, in the case of `CCCCc1nc(C)c(CC(=S)N(C)C)c(=O)n1Cc1ccc(-c2ccccc2-c2nn[nH]n2)cc1` it was 1.87%.
Still for that read-out and setting: the figure for `CO[C@@H]1[C@@H](O[C@H]2O[C@@H](C)[C@H](O[C@@H]3C[C@](C)(O)[C@H](O)[C@@H](C)O3)[C@@H](N(C)C)[C@@H]2O)[C@@H](CC=O)C[C@@H](C)[C@@H](O[C@H]2CC[C@H](N(C)C)[C@H](C)O2)/C=C/C=C/C[C@@H](C)OC(=O)C[C@H]1O` is -0.958%; for `CNc1cc(OC)c(C(=O)N[C@@H]2CCN(Cc3ccccc3)[C@@H]2C)cc1Cl` it is 2.95%.
Turning to `CN([C@H]1c2cc(OCCCC(F)(F)F)ccc2OC(C)(C)[C@@H]1O)S(C)(=O)=O`, the “activity change, negative = cytotoxicity” value is 3.56%.
For `CCOC(=O)CCC(=O)O[C@H]1[C@H](O[C@@H]2[C@@H](C)[C@H](O[C@H]3C[C@@](C)(OC)[C@@H](O)[C@H](C)O3)[C@@H](C)C(=O)O[C@H](CC)[C@@](C)(O)[C@H](O)[C@@H](C)C(=O)[C@H](C)CC2(C)O)O[C@H](C)C[C@@H]1N(C)C` (some centres undefined), the “activity change, negative = cytotoxicity” value is 14.7%.
Same read-out and setting: the figure for `C[C@H](NC(=O)C(C)(C)Oc1ccc(C(F)(F)F)cn1)[C@@H](Cc1ccc(Cl)cc1)c1cccc(C#N)c1` is -0.792%; for `CC(CCC1(O)OC2CC3C4CC=C5CC(O[C@@H]6O[C@H](CO)[C@@H](O[C@@H]7O[C@H](CO)[C@@H](O)[C@H](O)[C@H]7O)[C@H](O)[C@H]6O[C@@H]6O[C@@H](C)[C@H](O)[C@@H](O)[C@H]6O)CCC5(C)C4CCC3(C)C2C1C)CO[C@@H]1O[C@H](CO)[C@@H](O)[C@H](O)[C@H]1O` (some centres undefined) it is -1.21% [at 11.6 µM]; for `C[C@@H](CN1CCC(n2c(=O)[nH]c3cc(Cl)ccc32)CC1)NC(=O)c1ccc2ccccc2c1` it is 4.05%.
As for `CC(C)c1ccc(NC(=O)C(c2ccccc2)N(C)C(=O)Cc2c[nH]c3ccccc23)cc1` (centres undefined), the “activity change, negative = cytotoxicity” value was -0.965%.
Same read-out and setting: in the case of `CCCCC(=O)N(Cc1ccc(-c2ccccc2-c2nn[nH]n2)cc1)C(C(=O)O)C(C)C` (centres undefined) it was -1.81%.
On to `CCCCc1nc(Cl)c(CO)n1Cc1ccc(-c2ccccc2-c2nnn[nH]2)cc1`, for which the “activity change, negative = cytotoxicity” value is 11.7%.
The same measure, in the same setting: in the case of `COc1ccc2c(c1)CN(C(=O)CCN1CCC(Cc3ccccc3)CC1)CCS2` it was -8.67% [at 25.3 µM]; in that of `CCNC(=O)[C@@H]1CCCN1C(=O)[C@H](CCCN=C(N)N)NC(=O)[C@H](CC(C)C)NC(=O)[C@@H](CC(C)C)NC(=O)[C@H](Cc1ccc(O)cc1)NC(=O)[C@H](CO)NC(=O)[C@H](Cc1c[nH]c2ccccc12)NC(=O)[C@H](Cc1cnc[nH]1)NC(=O)[C@@H]1CCC(=O)N1`, -1.44% [at 25.3 µM]; in that of `COc1ccc(C2(CNC(=O)[C@](C)(Cc3c[nH]c4ccccc34)NC(=O)Nc3ccc([N+](=O)[O-])cc3)CCCCC2)nc1`, 18%.
